Results published in PubChem BioAssay.
Active and inactive are the calls of the source.

Legend:
[1] = optical density shifts of acrAB sulA E. coli – strain DRC41, OD650, 48 h, E. coli filamentation inducer project, primary screen (AID 1152); details: higher = more signal, called active from +8 up or from −8 down;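 note: E. coli MC1000 strain DRC41 lacking acrAB efflux pump and sulA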
[2] = probe aLefty1 binding on compound microarray – biochemical, small-molecule microarray, 635/667 nm fluorescence, primary screen (AID 1153); details: higher = more signal;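 note: score merges spot fluorescence with signal-to-noise ratio from the scanned slide images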
[3] = plasmodial surface anion channel blockers, osmotic lysis – cell-based, P. falciparum Indochina, OD700, 1 h, primary screen (AID 1154); details: P. falciparum Indochina infected RBC osmotic lysis, higher = more signal, called active from +8 up or from −8 down
[4] = plasmodial surface anion channel blockers, osmotic lysis – cell-based, P. falciparum Indochina, OD700, 2 h, primary screen (AID 1155);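 note: lysis reports solute entry through the parasite surface anion channel PSAC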; details: P. falciparum Indochina infected erythrocytes, higher = more signal, called active from +8 up or from −8 down
[5] = changes in parasitized red cell lysis, either direction – P. falciparum Indochina, OD700, 3 h, PSAC antagonist project, primary screen (AID 1156); details: P. falciparum-infected erythrocytes, osmotic lysis, higher = more signal, called active from +8 up or from −8 down
[6] = plasmodial surface anion channel blockers, osmotic lysis – cell-based, P. falciparum Indochina, OD700, 18 h, primary screen (AID 1157); details: P. falciparum Indochina infected erythrocytes, osmotic lysis OD700, 18 h; higher = more signal, called active from +8 up or from −8 down
[7] = S6 kinase pathway phospho-S6 level changes – cell-based, A549, cytoblot, luminescence, serum-stimulated, primary screen (AID 1158); details: 5 h, higher = more signal;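 note: serum-stimulated A549 lung adenocarcinoma cells; signal is phosphorylated S6 detected by cytoblot immunostaining with HRP secondary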
[8] = target: NADPH oxidase 2 (Homo sapiens) (UniProt P04839); experiment: compounds shifting NOX2 Amplex Red fluorescence – cell-based, HEK293-NOX2, PMA-stimulated, NOX inhibitor project, primary screen (AID 1159); details: 45 min, higher = more signal, called active from +8 up or from −8 down; note: test concentration not given here
[9] = target: NADPH oxidase 4 (Homo sapiens) (UniProt Q9NPH5); experiment: compounds shifting NOX4 Amplex Red fluorescence – cell-based, HEK293-NOX4, tetracycline-induced, NOX inhibitor project, primary screen (AID 1160); details: HEK293-NOX4, Amplex Red H2O2 fluorescence, 45 min; higher = more signal, called active from +8 up or from −8 down
[10] = target: NADPH oxidase 5 (Homo sapiens) (UniProt Q96PH1); experiment: compounds shifting NOX5 Amplex Red fluorescence – cell-based, HEK293-NOX5, NOX inhibitor project, primary screen (AID 1161); details: HEK293-NOX5, ionomycin, 45 min, higher = more signal
Sequence of NADPH oxidase 5 (Homo sapiens) (Q96PH1 whole entry, looked up): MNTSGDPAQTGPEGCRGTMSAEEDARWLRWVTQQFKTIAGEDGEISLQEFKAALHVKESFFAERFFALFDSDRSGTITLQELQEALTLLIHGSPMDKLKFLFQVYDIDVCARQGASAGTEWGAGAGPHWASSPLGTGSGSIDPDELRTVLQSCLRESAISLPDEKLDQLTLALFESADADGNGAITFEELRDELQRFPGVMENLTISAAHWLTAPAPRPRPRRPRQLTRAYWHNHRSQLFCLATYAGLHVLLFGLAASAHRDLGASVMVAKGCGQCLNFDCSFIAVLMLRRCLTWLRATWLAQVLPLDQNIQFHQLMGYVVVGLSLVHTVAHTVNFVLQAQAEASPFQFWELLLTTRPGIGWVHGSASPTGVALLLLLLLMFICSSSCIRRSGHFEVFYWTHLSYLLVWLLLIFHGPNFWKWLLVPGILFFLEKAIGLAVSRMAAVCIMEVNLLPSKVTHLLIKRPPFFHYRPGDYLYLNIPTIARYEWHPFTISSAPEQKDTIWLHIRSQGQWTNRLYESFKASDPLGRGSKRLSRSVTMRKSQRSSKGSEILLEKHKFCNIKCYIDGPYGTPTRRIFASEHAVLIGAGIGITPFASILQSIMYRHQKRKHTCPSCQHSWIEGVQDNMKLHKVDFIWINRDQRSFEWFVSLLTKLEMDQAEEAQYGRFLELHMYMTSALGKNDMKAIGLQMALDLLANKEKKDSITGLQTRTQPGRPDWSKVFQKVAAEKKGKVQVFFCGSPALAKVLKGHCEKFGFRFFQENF

Sequence of NADPH oxidase 2 (Homo sapiens) (P04839 whole entry, looked up): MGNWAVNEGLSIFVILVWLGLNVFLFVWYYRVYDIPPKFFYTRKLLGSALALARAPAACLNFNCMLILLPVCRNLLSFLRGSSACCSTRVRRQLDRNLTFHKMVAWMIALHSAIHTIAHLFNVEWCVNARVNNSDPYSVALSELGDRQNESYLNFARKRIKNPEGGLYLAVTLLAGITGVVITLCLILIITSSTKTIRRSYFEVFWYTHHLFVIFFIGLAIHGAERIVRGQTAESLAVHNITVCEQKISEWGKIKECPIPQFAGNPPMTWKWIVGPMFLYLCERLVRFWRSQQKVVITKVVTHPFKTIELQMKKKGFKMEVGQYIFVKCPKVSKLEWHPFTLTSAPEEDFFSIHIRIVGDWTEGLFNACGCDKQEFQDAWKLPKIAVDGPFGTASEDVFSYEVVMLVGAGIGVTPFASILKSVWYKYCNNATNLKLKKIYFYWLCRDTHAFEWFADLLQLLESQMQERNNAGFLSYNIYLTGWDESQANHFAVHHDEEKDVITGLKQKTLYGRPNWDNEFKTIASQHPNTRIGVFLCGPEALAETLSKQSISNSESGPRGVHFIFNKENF
Sequence of NADPH oxidase 4 (Homo sapiens) (Q9NPH5 whole entry, looked up): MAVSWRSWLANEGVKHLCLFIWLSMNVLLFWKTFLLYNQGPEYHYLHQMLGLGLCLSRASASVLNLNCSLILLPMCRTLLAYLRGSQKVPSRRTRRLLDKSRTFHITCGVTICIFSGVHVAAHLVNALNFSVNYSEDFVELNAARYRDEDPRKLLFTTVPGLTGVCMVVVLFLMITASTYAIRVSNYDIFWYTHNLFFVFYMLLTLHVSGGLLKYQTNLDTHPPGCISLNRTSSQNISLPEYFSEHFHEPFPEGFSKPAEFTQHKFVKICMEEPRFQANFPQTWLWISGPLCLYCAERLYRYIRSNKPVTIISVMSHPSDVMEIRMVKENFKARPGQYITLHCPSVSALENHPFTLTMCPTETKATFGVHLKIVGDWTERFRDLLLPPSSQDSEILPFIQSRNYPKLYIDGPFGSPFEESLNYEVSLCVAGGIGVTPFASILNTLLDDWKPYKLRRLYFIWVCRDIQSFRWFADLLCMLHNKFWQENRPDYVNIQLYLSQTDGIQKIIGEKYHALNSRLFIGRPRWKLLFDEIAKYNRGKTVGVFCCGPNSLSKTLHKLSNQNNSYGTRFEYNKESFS

SMILES	z-score [1]	composite z-score [2]	z-score [3]	z-score [4]	z-score [5]	z-score [6]	z-score [7]	z-score [8]	z-score [9]	z-score [10]
N#Cc1ccc(NN2C(C(O)C3CCCCC3)C=CC3C(=O)N(c4ccccc4)C(=O)C32)cc1 (stereo not given)	-1.35 (inactive)	0.545	13.2 (active)	2.67 (inactive)	3.79 (inactive)	1.49 (inactive)	-0.911	-2.02 (inactive)	-3.88 (inactive)	-3.01
CCCC[C@@H]1C[C@H]1[C@@H](NC(=O)c1ccc(-c2ccccc2)cc1)c1ccc(-c2ccccc2)cc1	-2.4 (inactive)	0.0341	2.15 (inactive)	0.275 (inactive)	1.68 (inactive)	0.446 (inactive)	-0.456	-1.32 (inactive)	-2 (inactive)	-0.619
CO[C@H]1O[C@H](CO)[C@@H](OC(=O)Nc2ccc3c(c2)OCO3)[C@H](OC(=O)Nc2ccccc2)[C@H]1OC(=O)Nc1ccccc1	-0.495 (inactive)	0.227	4.11 (inactive)	0.777 (inactive)	0.756 (inactive)	0.421 (inactive)	0.258	-6.93 (inactive)	-0.649 (inactive)	-2.08
O=C1O[C@H](c2ccccc2)[C@H](c2ccccc2)N2[C@H]1[C@@H](C(=O)NC[C@H](O)c1ccccc1)[C@]1(C(=O)Nc3ccc(C#CCCO)cc31)[C@H]2c1ccc(O)cc1	0.39 (inactive)	-0.293	0.211 (inactive)	-0.709 (inactive)	-0.317 (inactive)	-1.23 (inactive)	1.21	-0.687 (inactive)	0.0169 (inactive)	-3.93
COc1ccc(CCNC(=O)[C@@H]2c3ccccc3C(=O)N(Cc3ccc(OC(F)(F)F)cc3)[C@H]2c2ccc(CO)cc2)cc1	-0.989 (inactive)	-0.291	4.16 (inactive)	0.385 (inactive)	2 (inactive)	0.623 (inactive)	-0.404	-1.69 (inactive)	-0.245 (inactive)	-3.56
Cc1ccccc1C(O)C1C=CC2C(=O)N(C)C(=O)C2N1Nc1ccccc1 (stereo not given)	-1.71 (inactive)	0.274	1.15 (inactive)	0.737 (inactive)	-0.0787 (inactive)	1.1 (inactive)	-0.711	-1.39 (inactive)	-4.19 (inactive)	-2.72
C=CCC(OC(C)=O)[C@@H]1[C@@H](N(Cc2cc3ccccc3o2)C(=O)c2ccc(C)cc2)c2cc(OCCCO)ccc2N1C(=O)c1ccc2ccccc2c1 (stereo not given in full)	2.19 (inactive)	0.168	1.32 (inactive)	0.393 (inactive)	-0.44 (inactive)	0.0878 (inactive)	0.147	0.355 (inactive)	0.89 (inactive)	2.7
CCOC(=O)C1=CCC(C(C)(C)C)N(S(=O)(=O)c2ccc(C)cc2)C1 (stereo not given)	-1.32 (inactive)	0.0494	1.53 (inactive)	0.768 (inactive)	0.281 (inactive)	0.289 (inactive)	-0.693	-0.124 (inactive)	-1.21 (inactive)	0.194
CC(=O)NCCCC[C@@H]1NC(=O)[C@H]2C[C@@H](C(=O)NCCCCCC[N+](C)(C)C)[C@@H](c3cccc(OCCO)c3)N2C1=O	1.52 (inactive)	0.147	2.86 (inactive)	-1.48 (inactive)	0.657 (inactive)	-2.25 (inactive)	0.778	-0.329 (inactive)	0.383 (inactive)	-0.465
COC(=O)C[C@H]1O[C@]2(C(=O)N(Cc3ccccc3)c3ccc(NC(C)=O)cc32)[C@@H](C)[C@@H]1[Si](C)(C)c1ccc(OC)cc1	-0.202 (inactive)	-0.179	2.19 (inactive)	0.984 (inactive)	0.659 (inactive)	0.304 (inactive)	0.186	-0.0156 (inactive)	0.288 (inactive)	2.89
Cc1ccc([C@H]2C(C(=O)O)=C[C@@H](C)N2S(=O)(=O)c2ccc(C)cc2)cc1	-0.832 (inactive)	-0.149	1 (inactive)	0.587 (inactive)	0.018 (inactive)	0.39 (inactive)	-0.848	0.534 (inactive)	0.259 (inactive)	0.101
N[C@@H](Cc1ccccc1)Cn1cc(-c2ccccc2)nn1	-2.54 (inactive)	0.271	5.12 (inactive)	0.745 (inactive)	0.0287 (inactive)	0.53 (inactive)	-0.209	0.659 (inactive)	0.45 (inactive)	0.448
C[C@]1(C(=O)NCc2ccccc2)c2ccccc2C(=O)N(Cc2cc(F)cc(C(F)(F)F)c2)[C@H]1c1ccc(CO)cc1	0.537 (inactive)	-0.101	5.2 (inactive)	1.01 (inactive)	1.12 (inactive)	0.38 (inactive)	-0.239	-1.29 (inactive)	0.26 (inactive)	-0.151
